In PubChem BioAssay (NCI):
The panel holds about 83,000 compounds, 20% with a hit somewhere; the sample as a whole holds those more often.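 The test compound was applied at a single concentration to cells in 96-well plates for 48 hours, and percent growth was recorded.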 Calls of active or inactive are those of the source. The calls were made as follows: active = growth percent below 10; inactive = the rest.

System: HL-60(TB) leukemia
Assay: NCI-60 one-dose screen, 48 h (100 = growth as untreated, 0 = no growth, -100 = all killed)
Conditions: 10 µM unless noted

SMILES	growth
O=S(=O)(O)c1ccc2cc(O)ccc2c1	100% (inactive)
CCCCCCn1c(-c2ccc(C(=O)O/N=C(\N)c3ccc(OC)cc3)cc2)nc(-c2ccccc2)c1-c1ccccc1	-58% (active)
O[C@H]1CO[C@H]2[C@@H]1OC[C@@H]2Oc1ccc(Nc2ccnc(Nc3ccc(O[C@H]4CO[C@H]5[C@@H]4OC[C@@H]5O)c(Cl)c3)n2)cc1Cl	-7.8% (active)
CSc1nc(=O)n(Cc2ccc(F)cc2)c(=O)n1Cc1ccc(C)cc1	90% (inactive)
Cc1ccc(C)n1-c1ccsc1C(=O)NNC(=O)C(Cl)Cl	106% (inactive)
COC(=O)CC/C(C)=N\Nc1ccc([N+](=O)[O-])cc1	24.5% (inactive)
COc1ccc(OC)c(/C=C/c2nc(SCc3ccccc3)n(-c3ccc(Cl)cc3)n2)c1	1.31% (active)
COc1ccc(Nc2nccc(N3CCN(c4c5ccc(Cl)cc5nc5ccc(OC)cc45)CC3)n2)cc1	15.4% (inactive)
CC1/C=C/C=C/C=C/C=C/C=C/C=C/C=C/C(O[C@@H]2O[C@H](C)[C@H](O)[C@@H](O)[C@@H]2N)CC(O)C(C(=O)O)C(O)CC(=O)CC(O)CC(O)CC(O)CC(=O)CCCC(=O)CC(=O)OC1C(C)CC(C)C(O)CC(=O)c1ccc(N)cc1 (stereo not given in full)	-60.3% (active)
CCCCCCCCNc1ncnc2c1ncn2Cc1nnc2c3ccccc3c(Cl)nn12	29.2% (inactive)
C=C(C)[C@@H]1CC[C@]2(C(=O)N3CCN(C)CC3)CC[C@]3(C)[C@H](CC[C@@H]4[C@@]5(C)C/C(=C/c6cccnc6)C(=O)C(C)(C)[C@@H]5CC[C@]43C)[C@@H]12	-4.95% (active)
COc1cc(CNC(=O)Cc2ccccc2)ccc1OCc1cn(-c2ccc(F)cc2)nn1	104% (inactive)
CCCCOc1ccc(/C=C2/SC(N3CCCC3)=NC2=O)cc1	98% (inactive)
O=C(c1nc2ccccc2[nH]1)C1C(c2ccc([N+](=O)[O-])cc2)C2CC3CCCCC3N2[C@@]12C(=O)Nc1cc(Cl)ccc12 (stereo not given in full)	8.45% (active)
CCCCCCCCCCCCCCCC1=NCCN1	-15.6% (active)
CNC(=O)c1cc(Oc2ccc3c(c2)sc2nc(-c4ccc(N)cc4)cn23)ccn1	2.04% (active)
COc1cc(CSc2nc3ccc(C)cc3c(=O)n2Cc2ccccc2)cc(OC)c1OC	17% (inactive)
CCN1C(=O)N(CC)C2Nn3c(s/c(=C4\C(=O)N(C(C)C)c5ccccc54)c3=O)=NC21 (stereo not given)	6.28% (active)
O=C(Nc1ccc(F)cc1)c1ccc(C(=O)Nc2ccc(F)cc2)cc1	107% (inactive)
C[C@@H](C[C@H](CC1CC1)c1ccccc1)c1ccc2ccccc2c1	107% (inactive)

SMILES	growth
CCOC(=O)c1c(C)n2c(=O)cc(C)c3c(OC(C)=O)c(OC(C)=O)cc1c32	0.923% (active)
CCN1C(=O)N(CC)C2C1NC(=S)N2/N=C/c1ccc(C(F)(F)F)cc1 (stereo not given)	78.8% (inactive)
CCN=C1C=CC(=C(c2ccc(N)cc2)c2ccc(N(CC)CC)c(C)c2)C=C1	-11% (active)
CC[N+](CCCCCCCCCC[N+](CC)(c1ccccn1)c1ccccn1)(c1ccccn1)c1ccccn1	-50.7% (active)
COc1cc2c(cc1OCCCOc1cc3c(cc1OC)C(=O)N1CCC[C@H]1C=N3)C=CC(C)(C)O2	102% (inactive)
Cc1cc(=O)[nH]c(N/N=C/c2ccccc2O)n1	71.3% (inactive)
Clc1ccc(N2N=C(c3cccc(Nc4ccncc4)c3)CC2c2ccc(Br)cc2)cc1 (stereo not given)	0.656% (active)
CC/C(=C(/c1ccc(Cl)cc1)c1ccc(OCCN2CCCCC2)cc1)c1ccc(Cl)cc1	68.5% (inactive)
O=C(Cc1ccc2c(c1)OCCO2)Nc1nc2ccc(F)cc2s1	99.6% (inactive)
COc1ccc(OCC(O)CN2CCN(c3ccc(Cl)cc3)CC2)cc1 (stereo not given)	105% (inactive)
Cc1cccc(N2CCN(CC(O)COc3ccc(Cl)cc3)CC2)c1 (stereo not given)	123% (inactive)
Oc1[nH]c2ccccc2c1/C=c1/ccc2c(c1)N=C(c1cc(F)cc(F)c1)N=2	54.2% (inactive)
CCNCCNc1cc(-c2ccc(C(=O)OC)cc2)c(C#N)c2nc3ccccc3n12	-57.2% (active)
O=C1C(Cl)=C(Nc2cccc3ccccc23)C(=O)c2ccccc21	71.1% (inactive)
CC1CCN(CCCCCOc2ccc3oc4ccc(Cl)cc4c(=O)c3c2)CC1	39.6% (inactive)
O=C(CCl)n1nnnc1Cc1ccccc1	83.5% (inactive)
C#CCOc1cccc(Nc2ncnc3ccc(NC(=O)C=C)cc23)c1	29.3% (inactive)
COc1cc(-c2nn(-c3cccc(NC(=O)Nc4cccc(C(F)(F)F)c4)c3)cc2-c2ccncc2)ccc1Cl	-18.7% (active)
CCCC/C(CC)=N\NS(=O)(=O)c1ccc([N+](=O)[O-])cc1	92.2% (inactive)
C#C[C@@]1(O)[C@@H](CO)O[C@@H](n2cc(I)c3c(N)ncnc32)[C@@H]1O	-56.6% (active)
